Assay results taken from PubChem BioAssay AID1159580 (chemical genetic matrix, 2015).
Several values for one entry are separate records, joined by “and”; a condition that tells them apart may be missing. Equal entries are not always repeated. The whole screen tested about 5,500 compounds, of which about 2,000 (36%) were called active. About 18% were inconclusive and are not listed. Rule as the data show it: active = normalized growth mostly below about 0.91 (no sharp cut-off); inconclusive = no clear call, values can overlap the other calls; inactive = mostly above about 0.92. Some of the results follow.

Test: chemical genetic growth profiling, strain panel (AID 1159580);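 also: tested at 20 µM; growth read once vehicle control cultures reached saturation at 30 °C; 1 = growth at the plate median or of vehicle wells; lower values mean less growth of the strain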
Conditions: growth OD
[1] = S. cerevisiae deletion strains, locus YAL013W, strain DEP1, active compounds read low
[2] = S. cerevisiae deletion strains, locus YAL040C, strain CLN3, active compounds read low
[3] = S. cerevisiae deletion strains, locus YDR150W, strain NUM1, active compounds read low
[4] = S. cerevisiae deletion strains, locus YDR363W, strain ESC2, active compounds read low
[5] = S. cerevisiae deletion strains, locus YER002W, strain NOP16, active compounds read low
[6] = S. cerevisiae deletion strains, locus YGR229C, strain SMI1, active compounds read low
[7] = S. cerevisiae deletion strains, locus YMR263W, strain SAP30, active compounds read low
[8] = S. cerevisiae deletion strains, locus YNL153C, strain GIM3, active compounds read low
[9] = S. cerevisiae deletion strains, locus YNL175C, strain NOP13, active compounds read low
[10] = S. cerevisiae deletion strains, locus YNL197C, strain WHI3, active compounds read low
[11] = S. cerevisiae deletion strains, locus YNL224C, strain SQS1, active compounds read low
[12] = S. cerevisiae deletion strains, locus YNL322C, strain KRE1, active compounds read low
[13] = S. cerevisiae deletion strains, locus YOR083W, strain WHI5 (second series), active compounds read low
[14] = S. cerevisiae deletion strains, locus YPL055C, strain LGE1, active compounds read low

Measured: normalized growth

CN(C)c1nc(N)c(C(=O)N=C(N)N)nc1Cl
inactive: [1] 1.01 | [2] 1 | S. cerevisiae deletion strains, locus YBR021W, strain FUR4, active compounds read low 1.01 | S. cerevisiae deletion strains, locus YBR229C, strain ROT2, active compounds read low 1.01 | S. cerevisiae deletion strains, locus YCL029C, strain bik1, active compounds read low 1.01 | S. cerevisiae deletion strains, locus YDL035C, strain GPR1, active compounds read low 1.03 | S. cerevisiae deletion strains, locus YDL074C, strain BRE1, active compounds read low 0.983 | S. cerevisiae deletion strains, locus YDL101C, strain DUN1, active compounds read low 1.01 | S. cerevisiae deletion strains, locus YDL134C, strain PPH21, active compounds read low 0.999 | S. cerevisiae deletion strains, locus YDL185W, strain tfp1, active compounds read low 1.01 | S. cerevisiae deletion strains, locus YDL192W, strain arf1, active compounds read low 1.01 | S. cerevisiae deletion strains, locus YDR101C, strain arx1, active compounds read low 1 | [3] 0.982 and 0.999 | S. cerevisiae deletion strains, locus YDR162C, strain NBP2, active compounds read low 0.985 | S. cerevisiae deletion strains, locus YDR318W, strain mcm21, active compounds read low 1.02 | [4] 1 | S. cerevisiae deletion strains, locus YDR388W, active compounds read low 1 | S. cerevisiae deletion strains, locus YDR502C, strain sam2, active compounds read low 0.983 | S. cerevisiae deletion strains, locus YEL061C, strain CIN8, active compounds read low 1.01 | [5] 1.01 | S. cerevisiae deletion strains, locus YER110C, active compounds read low 1.02 | S. cerevisiae deletion strains, locus YER155C, strain BEM2, active compounds read low 1.01 | S. cerevisiae deletion strains, locus YER167W, strain BCK2, active compounds read low 1.02 | S. cerevisiae deletion strains, locus YGL078C, strain dbp3, active compounds read low 0.989 | S. cerevisiae deletion strains, locus YGL086W, strain mad1, active compounds read low 1.02 | S. cerevisiae deletion strains, locus YGL248W, strain PDE1, active compounds read low 1 | S. cerevisiae deletion strains, locus YGR078C, strain PAC10, active compounds read low 0.99 | S. cerevisiae deletion strains, locus YGR135W, strain pre9, active compounds read low 0.967 | [6] 1 | S. cerevisiae deletion strains, locus YGR252W, strain gcn5, active compounds read low 1.02 | S. cerevisiae deletion strains, locus YHR030C, strain SLT2, active compounds read low 1.01 | S. cerevisiae deletion strains, locus YHR079C, strain IRE1 (second series), active compounds read low 1.01 | S. cerevisiae deletion strains, locus YHR094C, strain hxt1, active compounds read low 0.998 | S. cerevisiae deletion strains, locus YHR129C, strain ARP1, active compounds read low 1.01 | S. cerevisiae deletion strains, locus YHR200W, strain rpn10, active compounds read low 1 | S. cerevisiae deletion strains, locus YIL066C, strain RNR3, active compounds read low 1.02 | S. cerevisiae deletion strains, locus YIL073C, strain SPO22, active compounds read low 1.07 | S. cerevisiae deletion strains, locus YIL125W, strain kgd1, active compounds read low 1 | S. cerevisiae deletion strains, locus YIR030C, strain dcg1, active compounds read low 0.998 | S. cerevisiae deletion strains, locus YJL095W, strain BCK1, active compounds read low 0.997 | S. cerevisiae deletion strains, locus YJL134W, strain LCB3, active compounds read low 1 | S. cerevisiae deletion strains, locus YJL168C, strain set2, active compounds read low 1 | S. cerevisiae deletion strains, locus YJL187C, strain SWE1 (second series), active compounds read low 0.988 | S. cerevisiae deletion strains, locus YJR043C, strain POL32, active compounds read low 1.03 | S. cerevisiae deletion strains, locus YJR075W, strain HOC1, active compounds read low 1.01 | S. cerevisiae deletion strains, locus YKL009W, strain mrt4, active compounds read low 1.06 | S. cerevisiae deletion strains, locus YKL068W, active compounds read low 0.997 | S. cerevisiae deletion strains, locus YKL085W, strain MDH1 (second series), active compounds read low 1.01 | S. cerevisiae deletion strains, locus YKL085W, strain MDH1, active compounds read low 1.01 | S. cerevisiae deletion strains, locus YKL190W, strain CNB1, active compounds read low 1.01 | S. cerevisiae deletion strains, locus YKR001C, strain vps1, active compounds read low 1.02 | S. cerevisiae deletion strains, locus YLR039C, strain RIC1, active compounds read low 1.06 | S. cerevisiae deletion strains, locus YLR058C, strain SHM2, active compounds read low 1.01 | S. cerevisiae deletion strains, locus YLR102C, strain apc9, active compounds read low 1 | S. cerevisiae deletion strains, locus YLR262C, strain YPT6, active compounds read low 1.04 | S. cerevisiae deletion strains, locus YLR268W, strain sec22, active compounds read low 0.988 | S. cerevisiae deletion strains, locus YLR330W, strain CHS5, active compounds read low 1.01 | S. cerevisiae deletion strains, locus YLR342W, strain FKS1 (second series), active compounds read low 1.07 | S. cerevisiae deletion strains, locus YLR371W, strain rom2, active compounds read low 1.01 | S. cerevisiae deletion strains, locus YLR418C, strain cdc73, active compounds read low 0.925 | S. cerevisiae deletion strains, locus YML016C, strain PPZ1, active compounds read low 1 | S. cerevisiae deletion strains, locus YML032C, strain rad52, active compounds read low 1.03 | S. cerevisiae deletion strains, locus YML124C, strain tub3, active compounds read low 0.999 | S. cerevisiae deletion strains, locus YMR078C, strain ctf18, active compounds read low 1.01 | S. cerevisiae deletion strains, locus YMR223W, strain ubp8, active compounds read low 1.02 | [7] 0.988 | S. cerevisiae deletion strains, locus YMR307W, strain GAS1, active compounds read low 1.06 | S. cerevisiae deletion strains, locus YNL067W, strain RPL9B, active compounds read low 0.986 | S. cerevisiae deletion strains, locus YNL128W, strain TEP1, active compounds read low 1.01 | [8] 0.999 and 0.967 | [9] 1.01 | [10] 1 | [11] 1.01 | S. cerevisiae deletion strains, locus YNL233W, strain BNI4, active compounds read low 0.989 | S. cerevisiae deletion strains, locus YNL250W, strain rad50, active compounds read low 1.01 | S. cerevisiae deletion strains, locus YNL271C, strain bni1, active compounds read low 1.01 | S. cerevisiae deletion strains, locus YNL298W, strain CLA4, active compounds read low 1.01 | S. cerevisiae deletion strains, locus YNL307C, strain MCK1, active compounds read low 1.02 | [12] 1.01 | S. cerevisiae deletion strains, locus YNR052C, strain pop2, active compounds read low 1.02 | S. cerevisiae deletion strains, locus YOL006C, strain TOP1, active compounds read low 0.981 | S. cerevisiae deletion strains, locus YOL012C, strain htz1 1.37 | S. cerevisiae deletion strains, locus YOL147C, strain pex11, active compounds read low 1.01 | S. cerevisiae deletion strains, locus YOR061W, strain CKA2, active compounds read low 1.01 | S. cerevisiae deletion strains, locus YOR069W, strain VPS5, active compounds read low 1.01 | [13] 1.01 | S. cerevisiae deletion strains, locus YOR136W, strain idh2, active compounds read low 1 | S. cerevisiae deletion strains, locus YOR144C, strain elg1, active compounds read low 1 | S. cerevisiae deletion strains, locus YOR184W, strain ser1, active compounds read low 1.05 | S. cerevisiae deletion strains, locus YOR316C, strain cot1, active compounds read low 1 | [14] 0.956 | S. cerevisiae deletion strains, locus YPL241C, strain CIN2, active compounds read low 0.999 | S. cerevisiae deletion strains, locus YPR119W, strain clb2, active compounds read low 0.988 | S. cerevisiae deletion strains, locus YPR141C, strain kar3, active compounds read low 0.999 | S. cerevisiae deletion strains, locus YPR163C, strain tif3, active compounds read low 0.999 | S. cerevisiae deletion strains, locus YPR167C, strain met16, active compounds read low 1 | S. cerevisiae deletion strains, strain wtn01, active compounds read low 0.997 | S. cerevisiae strains, strain wild type, active compounds read low 1.01

NC(=NCc1ccccc1)NC(=O)c1nc(Cl)c(N)nc1N
inactive: [2] 1 | [3] 1.02 | [4] 0.994 | [5] 1.01 | [6] 0.999 | [8] 0.993 | [9] 1.01 | [10] 0.996 | [11] 1.02 | [12] 1.01 | [13] 0.965 | [14] 1.01

CCN(c1nc(N)c(C(=O)N=C(N)N)nc1Cl)C(C)C
inactive: [1] 1 | [2] 1 | [4] 0.989 | [5] 1.04 | [7] 1 | [9] 1.04 | [10] 1.02 | [11] 1.06 | [13] 1.02
